Experimental findings from ChEMBL document CHEMBL4888484, “Replenishing the malaria drug discovery pipeline: Screening and hit evaluation of the MMV Hit Generation Library 1 (HGL1) against asexual blood stage Plasmodium falciparum ,using a nano luciferase reporter read-out” (2022) are described below.

Each structure is given as a SMILES string. In all, about 150,000 compounds went through this assay and about 540 (0.36%) showed an effect of 50% or more. This is one part of a sample in which strong results are shown more often than they occur.

For this assay, the system named is Plasmodium falciparum. The experiment in a line: Primary screen in NF54 nanoGlo assay, in single point, at 2uM, 72h; a lower Z score goes with more inhibition. In kind it is functional, Erythrocyte. The note with it: timepoint 72 hour.
Regarding `O=C(c1csnn1)N1CCc2[nH]nc(-c3ccccc3F)c2C1`, the “% Inhibition” value was -7% and the Z score amounted to 1.02.

Consider `CCCc1nc(NC[C@H]2CC[C@H](CO)CC2)no1`, for which the “% Inhibition” value was determined as -12% and the Z score is on record as 1.18.

On to `CC(C)CN1CCCC1C(=O)N1CCO[C@H]2CCC[C@H]21` (stereo partly specified), for which the “% Inhibition” value is recorded as -5% and the Z score stood at 0.92.

Consider `O=C(Cc1ccc(Cl)cc1)Nc1cnc(-n2ccnc2)nc1`, for which the “% Inhibition” value is reported as 4% and the Z score amounted to -0.61.

Take `CCC(C)(CC)[C@@](O)(C#CC[N+]1(Cc2ccccc2Cl)CCCCC1)c1ccccc1`: the “% Inhibition” value is recorded as 39% and the Z score was -4.45.

Consider `N[C@H]1CC2(CCC2)Oc2ccc(Br)cc21`, for which the “% Inhibition” value is given as -4% and the Z score is listed as 0.62.

With `CCC[C@H]1CN(C(=O)c2cccc3cn[nH]c23)CCN1CCOC`, the “% Inhibition” value turned out to be 4% and the Z score is -0.6.

In the case of `N#Cc1ncn(C[C@H]2CCC3(CCCCC3)O2)c1C#N`, the “% Inhibition” value came to -10% and the Z score is recorded as 1.82.

Regarding `c1nc(CCNC[C@@H]2CCCN3CCCC[C@H]23)c[nH]1`, the “% Inhibition” value stood at -15% and the Z score is recorded as 2.93.

In the case of `CC(C)(C)c1ncc(-c2cc(F)cc3cccnc23)[nH]1`, the “% Inhibition” value is listed as -16% and the Z score is on record as 1.82.

In the case of `COc1cc2c(cc1OC)C(=O)N(Cc1ccccc1)C(=O)C2=O`, the “% Inhibition” value was -13% and the Z score amounted to 1.31.

For `O=C(c1ccccc1F)N1CCN(C(=O)c2nnn3c2CO[C@H](c2ccc(Cl)cc2)C3)CC1`, the “% Inhibition” value is reported as -24% and the Z score is 2.19.

Consider `C=CCOC1CCN(C(=O)CCN2CCOC2=O)CC1`, for which the “% Inhibition” value is listed as -4% and the Z score was 0.57.

As for `O=C(N[C@H]1CCn2nccc2C1)c1ccc(OC(F)F)cn1`, the “% Inhibition” value is -8% and the Z score is recorded as 0.97.

For the molecule `Cc1cc(N2CCOC[C@@H](O)C2)nc(Nc2cccc(O)c2)n1`, the “% Inhibition” value stood at -4% and the Z score is reported as 0.39.

Take `Cc1cc(C(=O)N[C@H]2CCOC[C@@H]2OCc2ccccc2)c(C)n1C`: the “% Inhibition” value is 8% and the Z score turned out to be -1.34.

For `CCc1ccc(C2=C[C@@H](c3cccc(OC)c3)n3ncc(C(=O)Nc4ccc(C)cc4)c3N2)cc1`, the “% Inhibition” value is 60% and the Z score is reported as -5.98.

Regarding `CN(Cc1cc(-c2ccccc2)n[nH]1)c1cc(C2CC(O)C2)nc(N)n1` (stereo unspecified), the “% Inhibition” value is on record as 7% and the Z score stood at -1.1.

`Cc1cc(C)cc(NC(=O)Cn2ccc3ccc(-c4nnc(C)o4)cc32)c1`: the “% Inhibition” value is 2% and the Z score is recorded as -0.2.

As to `O=C(NCCc1cn2c(n1)CCCC2)c1cccnc1`, the “% Inhibition” value is listed as -1% and the Z score is 0.23.

As to `O=C(NCCc1nccs1)c1n[nH]c2c1CCc1ccccc1-2`, the “% Inhibition” value amounted to -9% and the Z score is 1.37.

As to `NC(=O)c1ccccc1NC(=O)C1CCN(c2cc(C3CC3)ncn2)CC1`, the “% Inhibition” value turned out to be 57% and the Z score is recorded as -10.93.

For `CN(C)c1nc(N)cc(-c2cccc3cccnc23)n1`, the “% Inhibition” value came out at 57% and the Z score is given as -7.96.

As for `COc1ccc(CC(=O)N[C@H]2CCOC2)cc1OC`, the “% Inhibition” value was -1% and the Z score amounted to 0.14.

With `CC(C)Cc1noc(CNC(=O)c2nn(C)cc2Cl)n1`, the “% Inhibition” value is recorded as -7% and the Z score is reported as 1.19.

For `Cc1ccccc1CNC1C(=O)NCCC1C` (stereo unspecified), the “% Inhibition” value came out at 74% and the Z score turned out to be 1.17.

As to `O=C(Nc1cccc(CNc2nc3ccccc3o2)c1)c1ccccn1`, the “% Inhibition” value came out at -13% and the Z score was determined as 1.61.

As to `O=C(c1ccccc1Oc1ccccc1)N1CCO[C@]2(CNCCOC2)C1`, the “% Inhibition” value worked out at 5% and the Z score was -0.96.

As for `CCc1ncc(CN2CCC[C@H](NC(=O)CN3CCOC3=O)CC2)cn1`, the “% Inhibition” value was found to be 9% and the Z score is on record as -1.74.

`Cc1cccc(NCc2ccc(N3N=C(c4ccccc4)C[C@H]3c3ccccc3)cc2)c1`: the “% Inhibition” value is reported as -1% and the Z score came to 0.11.

For the molecule `CCN(CC)CC(O)COc1c(Br)cc(C(C)(C)c2cc(Br)c(OCC(O)CN(CC)CC)c(Br)c2)cc1Br` (stereo unspecified), the “% Inhibition” value stood at 99% and the Z score turned out to be -13.36.

On to `O=C(c1ccccc1C(F)(F)F)N1CC2(CCOC2)C1`, for which the “% Inhibition” value came to 5% and the Z score is -0.56.

Regarding `CCCC(=O)N1CCN(c2cc(-n3cnc(C)c3C)ncn2)CC1`, the “% Inhibition” value was -12% and the Z score was 1.96.

Consider `Cc1csc(CNC(=O)NCc2nnc3n2CCOCC3)c1`, for which the “% Inhibition” value was -2% and the Z score amounted to 0.17.

For `COc1ccc(-c2nccn3cc(C(=O)N4CCCCCC4)nc23)cc1`, the “% Inhibition” value came to 51% and the Z score is reported as 0.03.

Consider `CC(C)(C)c1nc(CNc2ccc(S(=O)(=O)CCO)cc2)no1`, for which the “% Inhibition” value is reported as 52% and the Z score is 1.4.

Regarding `CCn1cc(-c2cccc(C(=O)N[C@@H](C)c3nc(C)sc3C)c2)cn1`, the “% Inhibition” value turned out to be -4% and the Z score is recorded as 0.85.

On to `CC(C)N(Cc1ccccc1)C(=O)Cc1csc(-c2cccnc2)n1`, for which the “% Inhibition” value is -7% and the Z score is reported as 0.9.

As to `COc1cccc(NC(=O)Cn2ccc3ccc(-c4nnc(C)o4)cc32)c1`, the “% Inhibition” value is on record as 7% and the Z score stood at -0.81.

Take `Cc1ccc([C@H]2C(=O)N(C3CCC(C)CC3)CC(=O)N2C2CCCCCCC2)cc1` (stereo partly specified): the “% Inhibition” value is given as -6% and the Z score worked out at 0.82.

Consider `CCOc1cc(Cl)ccc1C(=O)NC1CCN(C[C@H]2CCOC2)CC1`, for which the “% Inhibition” value is 38% and the Z score came to -0.42.

On to `Cc1noc(CNC(=O)c2ccc3[nH]c(=O)[nH]c3c2)n1`, for which the “% Inhibition” value is -7% and the Z score was 1.3.

For the molecule `Cc1onc(-c2ccccn2)c1C(=O)NC1CCCCC1`, the “% Inhibition” value is on record as 12% and the Z score turned out to be -2.28.
